Only some compounds are listed: those with a hit (about 0.95% of all), similar ones and a draw of the others.
TbPYK inhibitor – qHTS of Trypanosoma Brucei Inhibitors; pyruvate kinase (Trypanosoma brucei), Q57TT1; TbPYK enzyme, Kinase-Glo Plus ATP luminescence, 45 min; Potency, µM (titrated, usually from 76.8 µM), for the others: at the highest dose activity, negative = inhibition, usual class: inhibitors; 410,000 tested, 0.12% active; AID 624173, 2012; also: nearly all actives have a fitted effect of over 50% in size
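In this concentration-response screen, enzyme-free wells defined baseline while DMSO plates tracked drift. Each reaction combined TbPYK, substrate, compound and 130 uM ADP for 45 min at room temperature. Kinase-Glo Plus luminescence gave the signal.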
RE007 growth inh – qHTS Assay for Inhibitors of the HIV-1 protein Vpr; S. pombe RE007 Vpr strain, BacTiter-Glo ATP luminescence, 24 h; Potency, µM (series often up to 92.2 µM), inactives show at the highest dose activity change, negative = less growth, usual class: inhibitors; 360,000 tested, 0.21% active; active = well fitted falling curve with a large enough effect; inconclusive = small, poorly fitted or top-dose-only effect; inactive = no such curve, though single readings can be large or run the other way; also: nearly all actives have a fitted effect of over 50% in size
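Fission yeast RE007 carrying one integrated HIV-1 vpr copy, seeded at OD 0.01 in PMG+AL medium with 23 nL pinned compound. Grown 24 h at 30 degrees; viability read by BacTiter-Glo luminescence after 5 min.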
Giardia FBPA inh – qHTS Assay for Inhibitors of Fructose-1,6-bisphosphate Aldolase from Giardia Lamblia. 290,000 tested, 0.71% active. A8B2U2. purified Giardia FBPA. AID 2451, 2010. Potency, µM (titrated, usually from 59.6 µM), for the others: top-dose activity, negative = inhibition, hits mostly inhibitors; also: nearly all actives have a fitted effect of over 55% in size
Target sequence (A8B2U2 whole entry, looked up): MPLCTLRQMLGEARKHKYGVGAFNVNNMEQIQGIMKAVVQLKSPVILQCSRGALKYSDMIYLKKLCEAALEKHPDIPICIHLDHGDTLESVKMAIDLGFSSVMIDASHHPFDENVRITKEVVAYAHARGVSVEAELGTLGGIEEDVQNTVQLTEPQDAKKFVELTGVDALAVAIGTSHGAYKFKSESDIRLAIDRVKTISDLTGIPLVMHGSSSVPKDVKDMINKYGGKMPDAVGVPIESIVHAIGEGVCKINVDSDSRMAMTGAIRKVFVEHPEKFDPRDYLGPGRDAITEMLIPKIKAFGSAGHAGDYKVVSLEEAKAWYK
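Giardia FBPA (40 nM reagent) was preincubated 10 min at RT with compound (up to 57.5 uM final), then substrate plus GAPDH/TPI/NAD/arsenate coupling system with diaphorase/resazurin was added; resorufin fluorescence (525/598 nm) was read after 20 min.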
LmPK inh – qHTS Assay for Inhibitors of Leishmania Mexicana Pyruvate Kinase (LmPK); purified LmPK, Kinase-Glo ATP luminescence, 1 h; Potency, µM (highest dose often 57.5 µM), for inactives: at the highest dose activity change, negative = inhibition, usual class: inhibitors; 290,000 tested, 0.37% active
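Pyruvate kinase activity monitored as ATP production (luciferase luminescence). Conditions: 0.1 nM enzyme, 0.5 mM PEP, 0.1 mM ADP, 1 h, RT; normalized against uninhibited and no-enzyme wells.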
* = called active by the depositor; i = inactive; ? = inconclusive; nt = no result shown; [ ] = dose if it differs, or a comment. Unless noted, calls follow the shape of the dose curve; as a rule, active = well fitted curve in the direction sought with a large enough effect; inconclusive = small, poorly fitted or top-dose-only effect, or another doubt; inactive = no such curve, though single readings can be large; an effect the other way counts as inactive or inconclusive. % is scaled to controls: 0 for no effect and ±100 for the full control effect; potency is read from the fitted curve at half-maximal effect.

SMILES | TbPYK inhibitor | RE007 growth inh | Giardia FBPA inh | LmPK inh
CCN(CC)c1ccc(NC(=O)c2sc3ccccc3c2Cl)cc1 | -11% | nt | nt | nt
COc1ccc2nc(NC(=O)c3cc(C)oc3C)sc2c1 | -23% | ? | -4% | 25µM*
CC(=O)Nc1ccc2c(=O)n(-c3ccccc3)sc2c1 | 7.1µM* | 12% | nt | nt
COc1cccc(C2C(C)CCC3C(=O)N(C)C(C(C)C)C(=O)N32)c1 (stereo not given) | nt | nt | -4%[12.9 µM] | nt
COc1ccc(-c2cc(-c3n[nH]c(=S)n3-c3ccccc3OC)[nH]n2)cc1 | -28% | 25% | 15% | 11µM*
S=c1[nH]nc(Cc2cccs2)n1-c1ccccc1Cl | ? | 10% | -4% | 10µM*
O=c1c2ccccc2sn1-c1nccs1 | 5.6µM* | 0% | ? | 0%
COc1ccc(O)c(/C=N/n2c(-c3ccco3)csc2=Nc2cccnc2)c1 | -1% | 9% | 1% | 2%
Cc1ccc(NC(=O)c2cc(N3C(=O)CCC3=O)ccc2N2CCOCC2)cc1 | -18% | -8% | 2% | 2%
CCNc1nc(NC(C)C)nc(OCCNS(=O)(=O)c2cc(C)ccc2C)n1 | -11% | 4% | 6% | 1%
Nc1ncnc(Sc2ccccc2)c1[N+](=O)[O-] | -6% | -25% | 10% | -2%
CC(C)NC(=O)c1ccc(-n2c(=S)[nH]c3ccccc3c2=O)cc1 | nt | nt | -5% | 0%
O=C(NC1CCCC1)O[C@@H]1C(=O)c2cc(Br)ccc2O[C@H]1c1ccc2c(c1)OCO2 | nt | nt | 2% | nt
COc1ccc(N2CCN(C(CNC(=O)CC(C)C)c3ccc4c(c3)OCO4)CC2)cc1 (stereo not given) | 2% | nt | nt | nt
O=C(Nc1nnc(-c2ccc(Cl)cc2)o1)c1ccc(N2C(=O)CCC2=O)cc1 | -6% | -3% | 23% | 1%
COc1ccccc1N1CCN(S(=O)(=O)CCNC(=O)C(c2ccccc2)c2ccccc2)CC1 | -9% | nt | nt | nt
CC(C)(C)c1cc(NC(=O)Nc2ccc(-c3cn4c(n3)sc3cc(OCCN5CCOCC5)ccc34)cc2)no1 | 1% | nt | nt | nt
Cc1ccc(-n2c(CSc3nc(C)cc(C)n3)n[nH]c2=S)cc1 | 7.1µM* | 0% | 1% | ?
CC(C)(C)c1ccc(S(=O)(=O)NCc2ccc3c(c2)CCN3C(=O)c2ccccc2)cc1 | -3% | nt | nt | nt
CCCOc1ccc(C(C)=O)cc1Cc1c(O)[nH]c(=S)[nH]c1=O | ? | -1% | ? | -1%
CO[C@@H]1[C@H](N(C)C(=O)c2ccccc2)C[C@H]2O[C@]1(C)n1c3ccccc3c3c4c(c5c6ccccc6n2c5c31)C(=O)NC4 | 0% | nt | nt | nt
COc1cc(/C=N/Nc2nncn2/N=C/c2ccc(O)c(OC)c2)ccc1O | ? | -20% | ? | 14µM*
C/C(=N\NC(=O)c1ccccc1NC(=O)c1ccc(Cl)cc1)c1ccncc1 | ? | 4µM* | -10% | ?
CCOc1ccc(/C=N/NC(=O)c2c(-c3ccccc3)noc2C)cc1 | 0% | -9% | 4% | 4%
Cc1ccc2c(c1)CC1(CN2C)C(=O)OC2(CCCCC2)OC1=O | 0% | -6% | ? | 14µM*
SMILES | TbPYK inhibitor | RE007 growth inh | Giardia FBPA inh | LmPK inh
O=C(O)c1ccc(N2Cc3ccccc3C2)cc1O | ? | 1% | 1% | 14µM*
CC[n+]1ccc(/C=C2\Sc3ccccc3N2CCCS(=O)(=O)[O-])c2ccccc21 | 1% | -5% | 0% | 0%
C=Cc1ccc(N=Cc2c(O)ccc3ccccc23)cc1 | 2% | -16% | 14µM* | 0%
CCCCCn1c(CCNC(=O)c2cccc(C)c2)nc2ccccc21 | -2% | nt | nt | nt
C/C(CCc1ccc2c(c1)OCO2)=N\NC(=O)c1ccccc1 | 1% | -2% | 1% | 0%
CC(C)(C)N=Cc1c(O)ccc2oc3c(c12)CCCC3 | 1% | -10% | 3% | 3%
CNCCc1c[nH]c2ccc(O)cc12 | -12% | 2% | 2µM* | nt
O=C(Nc1nc2ccccc2[nH]1)c1cc(F)cc(F)c1 | 0% | 6% | 10% | -4%
COc1ccccc1-n1c(-c2cn(C)nc2C)n[nH]c1=S | ? | -18% | ? | 22µM*
Nc1ccc(N2CCCCC2)c2nonc12 | ? | -8% | 2µM* | -8%
CCOC(=O)c1c(-c2ccccc2)nc2c(C)cccn12 | -4% | 14µM* | 1% | -2%
CCCCCCC(=O)N(O)C1CC(=O)N(Cc2ccccc2)C1=O (stereo not given) | -15% | -9% | -5% | 7%
COc1ccc2nc(Nc3sc4c(c3C(N)=O)CCCC4)sc2c1 | 2.8µM* | ? | -25% | -27%
C=CCOC(=O)C(C(C)=O)C(NC(=O)OC)c1cccc(C(F)(F)F)c1 (stereo not given) | nt | nt | 4%[12.9 µM] | nt
Cc1cnc(Nc2ccc(F)cc2Cl)nc1-c1c[nH]c(C(=O)N[C@H](CO)c2cccc(Cl)c2)c1 | 0% | nt | nt | nt
O=C(Oc1c(Cl)cc(Cl)c2cccnc12)c1cccc([N+](=O)[O-])c1 | 8% | 8.9µM* | 14% | -3%
Cc1cc2c(NC(=O)Nc3ccccc3)cccc2nn1 | 3% | 3% | 5µM* | 4%
CN(C(=O)c1ccco1)c1nnc(C23CC4CC(CC(C4)C2)C3)s1 | -2% | 5% | -4% | 2%
CC1=C(C)/C(=N\OS(=O)(=O)c2ccc(C)cc2)C=CC1=O | -10% | 16µM* | 4µM* | 1%
c1ccc2c(c1)CCN(c1nc3cc4c(cc3s1)OCCO4)C2 | -30% | ? | ? | 22µM*
COc1cc(O)c(C(=O)c2ccccc2)cc1O | nt | nt | 3.5µM* | nt
Cc1ccc(-c2cc(-c3ccc(C)o3)nc(N)c2C#N)cc1 | 28µM* | ? | ? | -24%
Nc1nnc(SC2CC(=O)N(c3ccccc3)C2=O)s1 (stereo not given) | -10% | 28µM* | -7% | 14%

Screens: PubChem, National Center for Advancing Translational Sciences (NCATS)
